# The whole screen tested about 1,900 compounds, of which about 250 (13%) were called active. About 4% were inconclusive and are not listed.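 Rule for the calls: active = fitted curve reaches 40% rescue activity at or below the top valid dose, in every test run; inconclusive = test runs disagree, some active and some inactive; inactive = every run misses the threshold or moves the wrong way.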 Only a sample is shown. Potency and affinity values are given separately.
# Experiment: suppressors of statin myotoxicity in myotubes, dose response, cell-based, C2C12 myotubes, ATP luminescence, cherry pick (AID 624405);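 note: myotubes are challenged with simvastatin at 10 µM to lower ATP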
# Settings: C2C12 myotubes + simvastatin, 48 h, scaled: DMSO wells 0, geranylgeraniol wells 100; series mostly up to 19.5 µM; rescue activity (ATP increase): at the top concentration
row,Structure (SMILES),rescue activity (ATP increase)
1,Cc1cc(C)c2cc(CN(Cc3ccco3)C(=O)NCc3ccccc3)c(=O)[nH]c2c1,-0.102% (inactive)
2,COc1ccc(NC(=O)Cn2ccc(C(F)(F)F)n2)cc1S(=O)(=O)N1CCOCC1,16.8% (inactive)
3,C[C@@H]1CCCCO[C@H](CN(C)S(=O)(=O)c2ccc(Cl)cc2)[C@@H](C)CN([C@H](C)CO)C(=O)c2cc(NS(C)(=O)=O)ccc2O1,2.07% (inactive)
4,CCOC(=O)c1c(C)oc2ccc(OCC(=O)C(C)(C)C)cc12,-29.5% (inactive)
5,COc1ccc(C)cc1NC(=O)C1CCCN1C(=O)OCc1ccccc1 (centres undefined),3.12% (inactive)
6,CC(=O)c1cccc(NC(=O)N2CCCC2C(=O)Nc2cc(C)ccc2C)c1 (centres undefined),-10.1% (inactive)
7,O=C(Nc1ccccc1Cl)N1C[C@H]2[C@@H](c3ccccc31)[C@H](CO)N2Cc1ccccc1,5.61% [at 21 µM] (inactive)
8,C[C@H]1CN([C@@H](C)CO)C(=O)Cc2cc(NC(=O)Nc3ccc(C(F)(F)F)cc3)ccc2O[C@H]1CN(C)Cc1ccc(Oc2ccccc2)cc1,-10.2% [at 21 µM] (inactive)
9,C[C@@H]1CCCCO[C@@H](CN(C)Cc2ccc(Cl)c(Cl)c2)[C@@H](C)CN([C@@H](C)CO)C(=O)c2cc(NC(=O)NC3CCCCC3)ccc2O1,4.06% (inactive)
10,Cc1sc2nc(CN(C(=O)c3cccs3)C3CCCC3)[nH]c(=O)c2c1C,14.6% (inactive)
11,C[C@@H]1CN([C@@H](C)CO)C(=O)Cc2cc(NC(=O)Cc3cn(C)c4ccccc34)ccc2O[C@H]1CN(C)Cc1ccc(Cl)c(Cl)c1,6.39% [at 21 µM] (inactive)
12,O=C(CSc1ncn(-c2ccccc2)n1)Nc1ccc2c(c1)OCCO2,9.96% (inactive)
13,Cc1ccc(CSc2nnc3nc(C)cc(C)n23)cc1,-2.42% (inactive)
14,CCOC(=O)Nc1c(C(=O)OC)[nH]c2cc(OC)ccc12,-14.6% (inactive)
15,CC(C)CCNc1ncnc2c1cnn2Cc1ccccc1Cl,-4.83% (inactive)
16,Cc1ccccc1S(=O)(=O)N(C)C[C@H]1OCc2ccccc2-c2c(n(C)c3ccccc23)C(=O)N([C@H](C)CO)C[C@H]1C,19.1% (inactive)
17,Cc1cccc(S(=O)(=O)N(C)C[C@H]2OCc3ccccc3-c3c(n(C)c4ccccc34)C(=O)N([C@@H](C)CO)C[C@H]2C)c1,17.8% (inactive)
18,C[C@H](CO)N1C[C@H](C)[C@@H](CN(C)S(=O)(=O)c2ccccc2)OCCCC[C@H](C)Oc2ccc(N(C)C)cc2C1=O,-3.9% (inactive)
19,C[C@@H]1CN([C@@H](C)CO)C(=O)c2cc(NC(=O)NC3CCCCC3)ccc2O[C@@H](C)CCCCO[C@H]1CN(C)C(=O)c1ccccc1,8.25% [at 21 µM] (inactive)
20,COc1ccc(CN2[C@H](CO)[C@@H]3c4ccccc4N(C(=O)C4CC4)C[C@@H]32)cc1,0.017% (inactive)
21,CCCCCCN1Cc2ccccc2C1,31.9% (inactive)
22,CCCCn1c(=O)c(-c2ccccc2)c(O)c2ccccc21,22.6% (inactive)
23,Cc1ccc(OCCCn2c(CO)nc3ccccc32)cc1,28.8% (inactive)
24,CCC(=O)NCCc1nc2ccccc2n1Cc1ccccc1,0.181% (inactive)
25,C=C(C)Cn1c(CCCNC(=O)C(C)(C)C)nc2ccccc21,0.573% (inactive)
26,CCc1nc2ccccc2n(CCOCCOCCn2c(=O)c(CC)nc3ccccc32)c1=O,-42.8% (inactive)
27,CCN1CCCC1CNC(=O)c1c(O)c2c([nH]c1=O)CCCC2 (centres undefined),-17.6% (inactive)

row,Structure (SMILES),rescue activity (ATP increase)
1,COCC(C)NS(=O)(=O)c1ccc(C)cc1 (centres undefined),-10.5% (inactive)
2,C[C@H]1CN([C@@H](C)CO)C(=O)Cc2cc(NC(=O)c3ccncc3)ccc2O[C@@H]1CN(C)C(=O)Nc1cccc2ccccc12,2.64% [at 21 µM] (inactive)
3,C[C@H](CO)N1C[C@H](C)[C@@H](CN(C)S(=O)(=O)c2ccc(Cl)cc2)OCCCC[C@H](C)Oc2ccc(NS(C)(=O)=O)cc2C1=O,-2.17% (inactive)
4,C[C@H](CO)N1C[C@H](C)[C@@H](CN(C)Cc2ccc(Cl)c(Cl)c2)Oc2ccc(NC(=O)Cc3ccccc3)cc2CC1=O,31.3% (inactive)
5,C[C@H]1CN([C@@H](C)CO)C(=O)c2cc(C3=CCCCC3)cnc2O[C@H]1CN(C)C(=O)c1ccccn1,-12.9% (inactive)
6,Cc1cc(NC(=O)c2ccc(N3C(=O)CCC3=O)cc2)no1,20.2% (inactive)
7,COc1cc(C)ccc1OCCCOc1cc(C)ccc1Cl,12.3% (inactive)
8,COc1ccc(Cl)cc1C(=O)n1nc(C)cc1C,0.34% (inactive)
9,C[C@@H]1CN([C@@H](C)CO)C(=O)Cc2cc(NC(=O)CCC(F)(F)F)ccc2O[C@H]1CN(C)Cc1ccc(Oc2ccccc2)cc1,34.1% (inactive)
10,Cc1ccc(-c2nc3ccccc3[nH]2)cc1NC(=O)c1ccco1,-123% (inactive)
11,CCc1c(C)sc(NC(=O)c2ccco2)c1C(=O)N1CCCCC1,11.7% (inactive)
12,C[C@H](CO)N1C[C@H](C)[C@@H](CN(C)Cc2ccc(-c3ccccc3)cc2)Oc2ccc(NC(=O)Cc3cn(C)c4ccccc34)cc2CC1=O,16.5% (inactive)
13,C[C@@H]1CN([C@H](C)CO)C(=O)c2cccc(NS(=O)(=O)c3cccs3)c2O[C@@H]1CN(C)Cc1ccc(Oc2ccccc2)cc1,37.4% (inactive)
14,CC1Cc2ccccc2N1C(=O)C1CCN(S(=O)(=O)Cc2ccccc2)CC1 (centres undefined),13.7% (inactive)
15,Cc1cc(C(=O)CSc2nnnn2-c2ccccc2)c(C)n1CCc1ccccc1,-34.3% (inactive)
16,CCOC(=O)c1ccc(-c2c(C(=O)OCC)oc3cc(O)c(CC)cc3c2=O)o1,25.6% (inactive)
17,Cc1cccc(C(=O)N2CCC(n3nnc4cc(F)ccc43)CC2)c1,-54.9% (inactive)
18,COc1ccccc1NC(=O)CN1C(=O)CCS(=O)(=O)c2ccccc21,49.8% (inactive)
19,Cc1cccc(C)c1NC(=O)c1nc(S(=O)(=O)Cc2ccccc2)ncc1Cl,-777% (inactive)
20,CS(=O)(=O)c1ncc(Cl)c(C(=O)Nc2ccc(OC(F)F)cc2)n1,-436% (inactive)
21,CCC(NS(=O)(=O)c1ccc(C)cc1)C(=O)Nc1ccc(NC(C)=O)cc1 (centres undefined),-17.2% (inactive)
22,Cc1noc(C)c1NC(=O)Nc1ccc2c(c1)C(=O)N([C@H](C)CO)C[C@@H](C)[C@H](CN(C)C(=O)Nc1ccccc1)OCCCC[C@@H](C)O2,2.09% (inactive)
23,CN1C[C@@H]2[C@H](c3ccccc31)[C@H](CO)N2Cc1ccccc1,-1.19% (inactive)
24,Nc1nc(CSc2nnnn2-c2ccccc2)nc(N2CCCc3ccccc32)n1,-0.398% (inactive)
25,COC(=O)c1c(C)noc1-c1cc(C)on1,21.9% (inactive)
26,C[C@@H]1CN([C@H](C)CO)C(=O)c2cc(NC(=O)Nc3ccc(F)cc3)ccc2O[C@@H](C)CCCCO[C@@H]1CN(C)S(=O)(=O)c1cccs1,-1.09% (inactive)
27,COc1cccc(-c2cnc3c(c2)C(=O)N([C@H](C)CO)C[C@H](C)[C@H](CN(C)Cc2cccc(C)c2)O3)c1,-22.6% (inactive)

# From PubChem BioAssay AID624405 (Broad Institute, 2012)
